Reference: PubChem BioAssay (NCATS)
Inconclusive results are not listed. Values without a mark were called inactive. Calls come from the whole dose curve; as a rule, active = well fitted inhibition curve with a large enough effect; inconclusive = small, poorly fitted or top-dose-only effect; inactive = no such curve, though single readings can be large or run the other way.

What follows are compounds tested against Cytochrome P450 3A7 (Homo sapiens) (UniProt P24462) (assay: Cytochrome P450 family 3 subfamily A member 7 (CYP3A7) small molecule antagonists: luciferase biochemical qHTS assay (AID 1963596; note: nearly all actives have a fitted effect of over 40% in size)). Conditions: P450-Glo CYP3A7 enzyme luminescence, 1 h; series mostly up to 57.4 µM; activity change, negative = inhibition: at the top concentration.
Procedure, shortened: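 Recombinant CYP3A7 P450-Glo luminescent assay: enzyme-proluciferin substrate mix preincubated with compound 10 min at room temperature, reaction started with NADPH regeneration system for 1 h. Luciferin detected by luminescence; ketoconazole as positive control.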
% is set by controls: 0 for no effect and ±100 for the full control effect.

Chain of Cytochrome P450 3A7 (Homo sapiens) (P24462 whole entry, looked up): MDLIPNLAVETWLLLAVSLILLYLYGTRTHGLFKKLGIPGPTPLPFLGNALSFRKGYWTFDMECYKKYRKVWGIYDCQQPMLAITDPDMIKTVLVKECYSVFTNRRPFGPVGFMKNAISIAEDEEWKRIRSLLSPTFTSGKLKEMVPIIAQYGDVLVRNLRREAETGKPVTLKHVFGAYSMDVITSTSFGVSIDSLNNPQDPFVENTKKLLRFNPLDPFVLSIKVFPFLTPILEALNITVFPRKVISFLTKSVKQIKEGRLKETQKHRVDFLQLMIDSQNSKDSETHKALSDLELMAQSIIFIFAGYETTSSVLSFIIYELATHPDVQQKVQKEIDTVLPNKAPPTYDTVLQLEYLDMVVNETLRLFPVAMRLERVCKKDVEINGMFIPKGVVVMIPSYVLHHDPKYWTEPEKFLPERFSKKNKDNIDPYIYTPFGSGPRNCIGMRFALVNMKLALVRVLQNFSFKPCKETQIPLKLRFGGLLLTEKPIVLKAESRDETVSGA

SMILES | activity change, negative = inhibition
Cc1ccc(-n2c(SCc3cccc(F)c3)nc3[nH]ncc3c2=O)cc1C | 0%
O=P(O)(O)OC(CO)CO | -2.72%
O=C(Nc1cccc(Cl)c1)Nc1ccccc1OCc1cc(=O)n2ccccc2n1 | 0.318%
O=C(O)c1cc(O)c2c(O)c3c(O[C@@H]4O[C@H](CO)[C@@H](O)[C@H](O)[C@H]4O)cccc3c(-c3c4cc(C(=O)O)cc(O)c4c(O)c4c(O[C@@H]5O[C@H](CO)[C@@H](O)[C@H](O)[C@H]5O)cccc34)c2c1 | 0%
COc1ccc(C(=O)NC(c2ccc(Cl)cc2)c2cc(Cl)c3cccnc3c2O)cc1 (stereo not given) | 1.02%
CN(C)CC1CCOC1(c1ccccc1)c1ccccc1 (stereo not given) | 16.7% [at 23.9 µM]
O=C(O)C1CN(Cc2ccc(-c3nc4cc(Cc5ccccc5F)ccc4s3)c(F)c2)C1 | -6.84% [at 11.5 µM]
COc1cc(C(=O)NC(c2ccc(Cl)cc2)c2cc(Cl)c3cccnc3c2O)cc(OC)c1OC (stereo not given) | 16.9%
Cc1cccc(NC(=O)Cn2c(=O)n(Cc3ccc(C(=O)NCc4ccc5c(c4)OCO5)cc3)c(=O)c3ccccc32)c1 | 0.364%
C=CC1=C(C(=O)O)N2C(=O)[C@@H](NC(=O)/C(=N\O)c3csc(N)n3)[C@H]2SC1 (stereo in doubt) | -8.65%
O=C(O)C1CSC(C(=O)O)N1 (stereo not given) | -9.82%
COc1ccc(-n2[nH]c3c(cnc4ccccc43)c2=O)cc1 | 12.4%
O=C(NC1CCC1)c1ccc(C#Cc2cccc(F)c2)nc1 | 8.39%
O=C1CC[C@H](C(=O)O)N1 | -1.48%
COc1ccc(-n2nc3c(N4CCCC(C(=O)NCc5ccc(C)cc5)C4)nnc(C)c3c2C)cc1 (stereo not given) | 14.6%
